M1 PAM = human CHRM1 positive allosteric modulation | activation, % at 3 µM | P11229 | 360,000 tested, 0.088% active | CHO-K1 hM1, Fluo-8 calcium fluorescence, ACh EC20; 0% = ACh EC20, 100% = maximal ACh; in the data active means activation above about 19%, passing the limit was not always enough
Target sequence (P11229 whole entry, looked up): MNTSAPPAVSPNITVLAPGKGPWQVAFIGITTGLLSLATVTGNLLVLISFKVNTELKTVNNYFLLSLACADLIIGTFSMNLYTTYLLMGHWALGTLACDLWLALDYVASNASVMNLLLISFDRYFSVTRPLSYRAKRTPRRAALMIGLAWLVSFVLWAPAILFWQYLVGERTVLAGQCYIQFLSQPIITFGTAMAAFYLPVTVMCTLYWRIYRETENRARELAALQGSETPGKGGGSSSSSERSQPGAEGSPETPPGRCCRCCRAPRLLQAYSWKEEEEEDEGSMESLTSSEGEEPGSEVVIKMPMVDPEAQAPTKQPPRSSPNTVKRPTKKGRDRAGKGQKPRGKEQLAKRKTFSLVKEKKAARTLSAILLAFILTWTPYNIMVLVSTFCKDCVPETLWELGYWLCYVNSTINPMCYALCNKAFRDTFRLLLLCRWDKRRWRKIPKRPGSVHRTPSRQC
CHO-K1 Ca antag = M1 antagonist counterscreen hit in parental CHO-K1 cells | 360,000 tested, 0.6% active | AID 602250 | inhibition, % at 3 µM | ATP-induced calcium, Fluo-8 fluorescence;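 active means inhibition above a per-plate cutoff, the plate's mean sample inhibition plus 3 SD, cut at about 24% in these data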
M1 antag = antagonists of human M1 muscarinic receptor. P11229. CHO-K1 hM1, Fluo-8 calcium fluorescence, ACh EC80 antagonist. inhibition, % at 3 µM. 360,000 tested, 1.3% active. AID 588852;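 active means percent inhibition above its own plate's cutoff, namely the mean of that plate's compound wells plus 3 SD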;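 further: peak over basal fluorescence ratio during 140 s after agonist addition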
CHO-K1 Ca ag = counter-screen for M1 agonists: effect in parental CHO-K1 cells. 360,000 tested, 0.48% active. activation, % at 3 µM. Fluo-8 calcium fluorescence; scaled to maximal ATP response, vehicle zero; in the data active means activation above about 15%;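 further: untransfected CHO-K1 host cells lacking M1 receptor as counterscreen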
M1 ag = agonists of human M1 muscarinic receptor; P11229; CHO-K1 hM1, Fluo-8 calcium fluorescence, agonist mode; 0% DMSO, 100% acetylcholine EC100; activation, % at 3 µM; 360,000 tested, 0.33% active;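 active means activation above the run's mean compound activation plus 3 SD, cut at about 16% in these data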;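 further: peak over basal fluorescence ratio within a 140 s kinetic read after compound addition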
CHO-K1 Ca PAM = nonselective activator or artifact in parental CHO-K1 calcium assay. ATP EC20, Fluo-8 calcium fluorescence; 0% at ATP EC20, 100% at ATP max. 360,000 tested, 0.02% active. AID 602247. activation, % at 3 µM;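 active means activation above the run cutoff, the mean activation of all test compounds plus 3 SD, cut at about 40% in these data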;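 further: peak over basal fluorescence ratio in a 140 s read after ATP addition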
Each line names hits and unclear results; the compound was inactive in the other large screens. Hits are enriched below; roughly 2.3% of the tested compounds scored in any of these assays.

Cc1ccc(C(=O)N/C(=C\c2cccs2)C(=O)NCC2CCCO2)cc1C (stereo unspecified)	none
COc1ccc(S(=O)(=O)N(C)C[C@H]2OCCCC[C@H](C)Oc3ccc(NC(=O)Nc4ccc(F)cc4)cc3C(=O)N([C@H](C)CO)C[C@H]2C)cc1	none
O=C(N/N=C/C1CC2CCC1C2)c1c[nH]c2ccccc12 (stereo unspecified)	none
CCOC(=O)c1cnc2ccccc2c1NCc1ccco1	M1 antag 91.8
CCNC(=O)Nc1cc(S(=O)(=O)Nc2ccc(OC)cc2)ccc1N1CCOCC1	CHO-K1 Ca antag 28
Cc1cccc(C)c1-n1nnnc1C(c1ccnc2ccccc12)N1CCN(c2ccccc2F)CC1 (stereo unspecified)	none (no result: M1 PAM, M1 antag, M1 ag)
CCn1c(SCC(=O)Nc2ccccc2)nc2c(c1=O)SCC2	none
O=C(Nc1ccc([N+](=O)[O-])cc1)c1ccccc1F	none
CC1(C(=O)NCc2ccccc2)CCC(=O)N1CCCn1ccnc1 (stereo unspecified)	none
CCc1nc2ccc(C(=O)N3CCCCC3)cn2c1N(C)CCCc1ccccc1	M1 antag 69
CC(C)(C)OC(=O)N1CCN(c2ccc([N+](=O)[O-])cc2)CC1	none
N#CN(CC(N)=O)c1nc(N2CCCCC2)nc(N2CCCCC2)n1	CHO-K1 Ca antag 27.6
COc1ccc(-c2cc(C)no2)cc1S(=O)(=O)NCC1CCN(Cc2cc(C)ccc2C)CC1	M1 antag 51
COc1cc(C(C(=O)NC2CCCC2)N(CCO)C(=O)Cn2nnc(-c3ccc(C)o3)n2)ccc1O (stereo unspecified)	none
Cn1cnnc1SCC(=O)Nc1sc2c(c1C(N)=O)CCC2	none
c1ccc(-c2cc(CSc3nc4ccccc4[nH]3)on2)cc1	M1 antag 21
Cc1nnc2n(c1=O)C(CS(=O)(=O)c1ccc3ccccc3c1)CS2 (stereo unspecified)	CHO-K1 Ca ag 15.2
OC[C@@H]1CN(Cc2cccnc2)C[C@H](n2cnc3c(N4CCN(c5ccccc5)CC4)ncnc32)O1	none
CCc1cccc(NC(=O)CCc2c(C)nn(-c3ccc(N4CCOCC4)nn3)c2C)c1	none
CCOc1ccc(CN2CCC(Cc3ccccc3)CC2)cc1	M1 antag 58
Cc1ccc(C(C)C)c(OCCn2ccnc2C)c1	M1 antag 99.2
CNC(=O)C1CCC(=O)N1Cc1c[nH]c2ccccc12 (stereo unspecified)	none
CC1CCCN(CCCCOc2cccc(Br)c2)C1 (stereo unspecified)	M1 antag 33.1
c1cnc2ncc3sccc3c2c1	CHO-K1 Ca ag 19
C=CCSc1nc(C)c2cc(C)cc(C)c2n1	none
CCOC(=O)C1(CC2CC2)CCN(Cc2cn(C)c3ccccc23)CC1	M1 antag 32
CCOc1ccc(NCc2cccn2-c2nnc(N3CCC(C(=O)NCCCN4CCCCC4CC)CC3)s2)cc1 (stereo unspecified)	M1 antag 88
COc1ccc(Nc2nc(Cl)c(C=O)s2)cc1	M1 antag 37
CCOc1ccc(CCNC(=O)CN2CCN(Cc3ccccc3C)C2=O)cc1OCC	none
CCCCNc1c(-c2cccc(-c3cc(C(C)=O)cs3)c2)nc2ccc(C)cn12	M1 antag 37
C=CCN1C(=O)S/C(=C/c2ccc(Sc3nc4ccccc4[nH]3)o2)C1=O	CHO-K1 Ca antag 26
CCOC(=O)C1=C(NC(=S)NC(=O)c2ccccc2)c2ccccc2CC1(C)CC (stereo unspecified)	CHO-K1 Ca ag 20
Nc1c(C(=O)c2ccccc2)sc2nsc(SCCN3CCCC3)c12	M1 antag 55, CHO-K1 Ca ag 16
CCCCNC(=S)Nc1ccc([N+](=O)[O-])cc1	CHO-K1 Ca antag 34, M1 antag 27
Cc1ccc(S(=O)(=O)Nc2ccc3c(c2)nc(CCN2CCCCC2)n3C)cc1	none
O=C(CSc1nnc(-c2cccnc2)s1)Nc1ccnc2ccccc12	CHO-K1 Ca antag 25.6, M1 antag 34.4
Cc1sc2ncnc(N3CCCCC3)c2c1C	none
Cn1c(=O)c2c(-c3ccccc3)n(CCCN3CCOCC3)cc2n(C)c1=O	CHO-K1 Ca antag 29
CCOc1ccc(CN2CCN(S(=O)(=O)c3ccc(NC(C)=O)cc3)CC2)cc1	CHO-K1 Ca ag 22
COC(=O)c1ccc(CN2CCN(CC(C)C)C(CCO)C2)cc1 (stereo unspecified)	M1 antag 35
OCC[C@H]1NCc2cc(CO)cc(-c3ccccc3)c21	none
CCCN(C(=O)c1cccc(S(=O)(=O)N2CCN(Cc3ccccc3)CC2)c1)C1CCS(=O)(=O)C1 (stereo unspecified)	none

Assay outcomes as filed in PubChem.
